An excerpt weighted towards active compounds, which were near 19% of everything screened.
IL1B secr inh: inhibitors of inflammasome signaling (IL-1 beta secretion); THP-1 LPS/ATP IL-1B secretion, AlphaLISA, 16 h; stronger effect = lower value; activity change, % at 57.5 µM; hit rate 4.7% among 360,000; AID 743279; in the data active means activity change below about -50%; inconclusive means mostly about -30% to -49%
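THP-1 cells pretreated 1 hr with compounds (up to 57.5 uM final), then stimulated with LPS (250 ng/mL final) plus ATP (1.25 mM final); secreted IL-1B measured by AlphaLISA after 16 hr, decreased signal indicating inhibition.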
HT1080 IDH1KD tx: HT-1080 IDH1 knockdown cell toxicity (counter line); HT-1080 IDH1 knockdown viability, ATP luminescence, 48 h; Potency, µM (series often up to 46.1 µM), for the others: at the top dose activity, negative = toxicity, usual class: cytotoxic; hit rate 2% among 360,000;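 further: potency means the concentration at half of the fitted maximal effect; 0% = DMSO wells and -100% = cell-free medium wells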
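Knockdown cells (IDH1KD HT-1080) received compounds 2 h after plating at 750 cells/well and were kept 48 h at 37 °C in 5% FBS RPMI. A CellTiter-Glo luminescence read gave % activity for curve fitting.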
TDP1 cell noCPT: qHTS for Inhibitors of human tyrosyl-DNA phosphodiesterase 1 (TDP1): qHTS in cells in absence of CPT; DT40 Tdp1-/- hTDP1 cells, no CPT, ATP luminescence, 48 h; Potency, µM (doses to about 46.2 µM), without a hit: at the top dose activity change, negative = growth inhibition, hits mostly inhibitors; hit rate 15% among 420,000; further: potency means the concentration at half of the fitted maximal effect; nearly all actives have a fitted effect of over 55% in size
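Readout: luminescence from CellTiter-Glo after 30 min in the dark at RT. Cells: DT40 Tdp1-/- with stable hTDP1, 400/well. Exposure: compounds alone, ≥48 hr, 37 °C.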
DT40 TDP1 CPT: DT40-hTDP1 cell growth loss with CPT. chicken DT40 Tdp1-/-;hTDP1 cells + 20 nM CPT, ATP luminescence, 48 h. Potency, µM (series often up to 46.2 µM), without a hit: at the top dose activity change, negative = growth inhibition, most hits filed as inhibitors. hit rate 12% among 420,000. AID 686979; further: potency means the concentration at half of the fitted maximal effect; nearly all actives have a fitted effect of over 55% in size
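Chicken DT40 Tdp1-/- cells stably complemented with human TDP1 were seeded at 400 cells/well in medium containing 20 nM camptothecin, exposed to pin-transferred compounds, and grown at 37 °C for at least 48 hr. Viability was read as ATP luminescence.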
HT1080-NT tox: kills 2HG-producing HT-1080-NT fibrosarcoma cells; hit rate 1.6% among 360,000; Potency, µM (titrated, usually from 46.1 µM), without a hit: top-dose activity, negative = less viability, hits mostly cytotoxic; HT-1080-NT fibrosarcoma viability, CellTiter-Glo ATP luminescence, 48 h;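 further: NT is the 2HG producing partner of a matched IDH1 knockdown line; potency means the concentration at half of the fitted maximal effect; 0% = DMSO-treated cells and -100% = media-only wells without cells; nearly all actives have a fitted effect of over 55% in size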
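Fibrosarcoma NT cells, 750 per well in 5% FBS RPMI, were exposed to compound for 48 hours. Viability: CellTiter-Glo luminescence.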
* hit, by the source's call; ? = inconclusive; / = not tested or not shown. Unless noted, the call rests on the fitted dose curve; in most records, active means well fitted curve in the direction sought with a large enough effect; inconclusive means small, poorly fitted or top-dose-only effect, or another doubt; inactive means no such curve, though single readings can be large; an effect the other way counts as inactive or inconclusive. Unless noted, on the % scale 0 is the no-effect control and ±100 the full control effect.

SMILES	IL1B secr inh	HT1080 IDH1KD tx	TDP1 cell noCPT	DT40 TDP1 CPT	HT1080-NT tox
COCCN(Cc1ccco1)C(=O)C1CCCN(c2ncnc3c2nc2n3CCCCC2)C1 (configuration not stated)	40.9	-10.6%	?	?	-1.9%
COc1ccccc1CNC(=O)CN1C(=O)NC2(CCCc3sccc32)C1=O (configuration not stated)	-12.0	1.6%	-2.1%	-13.9%	-10.6%
COc1ccc(NC(=O)c2cc(-c3cc(F)ccc3OCC3CCCO3)n[nH]2)c(C)c1 (configuration not stated)	-65.7*	3.5%	?	?	-2.6%
O=c1c(-c2ccc(F)cc2)nc2cncnc2n1Cc1ccc(F)cc1	/	/	-4.4%	-7.8%	/
CCCCCC[N+](C)(C)CC/C=C1/c2ccccc2Sc2ccc(Cl)cc21	-24.1	-23.5%	5.8µM*	7.31µM*	-20.3%
CC(=O)N1CCN(CC(=O)c2ccc(Br)cc2)CC1	26.9	-4.0%	-20.7%	-21.2%	-9.7%
COc1ccc2[nH]c(=O)c(CN(C(=O)c3cccnc3)c3ccc(C)c(C)c3)cc2c1	-14.1	-25.7%	?	11.6µM*	-20.0%
O=C(Cn1[nH]c(=O)c2ccccc2c1=O)Nc1ccc(-c2nnc3n2CCCCC3)cc1	-17.2	-19.1%	-1.9%	-23.8%	-22.5%
COc1ccc(OC)c(CCNC(=O)C(C)n2nc(C)c3c(C)n(-c4ccc(C)cc4)nc3c2=O)c1 (configuration not stated)	7.3	20.6µM*	18.4µM*	?	-16.6%
CCCC1=C(C(=O)OCC)C(c2cc(Cl)cc(OC)c2OCC(=O)OCC)NC(=O)N1 (configuration not stated)	6.3	-0.8%	23.1µM*	?	-5.5%
O=C(CCCNS(=O)(=O)c1cccs1)N1CCN(c2cccc(Cl)c2)CC1	-15.7	-7.1%	?	?	-11.3%
C#CCCCCCCCCCCCC(=O)CC(O)COC(C)=O (configuration not stated)	/	/	1.5%	-0.9%	/
CC(c1ccccc1)N1CCN(C(=O)CCl)CC1 (configuration not stated)	-78.8*	3.7%	18.4µM*	11.6µM*	?
CC(=O)Nc1ccc(/C=C/c2ccccn2)cc1	/	/	-4.3%	-7.7%	/
O=C(C(=NNc1ccccc1)C(=S)Nc1ccccc1)c1ccccc1	-19.3	23.9%	?	29.1µM*	?
Cc1ccccc1-c1cc(C(=O)N/N=C/c2cccnc2)c2ccccc2n1	25.4	-29.0%	?	?	-23.3%
Cc1ccc(C(=O)Nc2cccc(-c3nc(CNC(=O)c4cccc(C)c4C)c(C)o3)c2)s1	/	/	20.6µM*	23.1µM*	/
CCN1CCN(C(=O)Cn2ncc3c4ccccc4n(Cc4ccccc4)c3c2=O)CC1	/	/	14.6µM*	16.4µM*	/
CN(C)C=Nc1c(I)cc(I)c(CCC(=O)O)c1I	/	/	3.5%	-4.0%	/
Cc1ccc(C)c(N2CCN(CCCNC(=O)c3nnc(Cc4ccc(F)cc4Cl)o3)CC2)c1	/	/	4.61µM*	2.59µM*	/
CC(=O)c1c[nH]c(C(=O)NCc2cccc(C(F)(F)F)c2)c1	0.0	-11.3%	24.3%	11.3%	-26.1%
O=C(NN=C1CCCCCC1)c1cc(-c2ccccc2)nc2ccccc12	44.2	?	14.6µM*	16.4µM*	-26.4%
Cc1ccc(Cn2c(C(C)NC(=O)c3ccccc3)nc3ccccc32)cc1 (configuration not stated)	/	/	6.51µM*	?	/
CCOc1ccc(S(=O)(=O)c2c(C(=O)c3ccc(CC)cc3)cnc3ccc(C)cc23)cc1	/	/	23.1µM*	?	/
CC(=O)OC1CC2C(C)(C)C(O)CC[C@@]2(C)C2CC[C@@]3(C)C(c4ccoc4)OC(=O)C4O[C@@]43[C@]12C (some centres not stated)	/	/	18.4µM*	?	/
SMILES	IL1B secr inh	HT1080 IDH1KD tx	TDP1 cell noCPT	DT40 TDP1 CPT	HT1080-NT tox
C=CCCN(Cc1ccccc1)S(=O)(=O)c1cc(Br)ccc1Br	16.4	-23.3%	14.6µM*	?	-19.2%
COc1cc(C(=O)Nc2ccccc2C(=O)Nc2ccccn2)cc(OC)c1OC	29.6	-1.0%	3.26µM*	4.61µM*	1.7%
CCOC(=O)c1c(NC(=O)CCCOc2ccc(C)cc2)sc2c1CCC(C)C2 (configuration not stated)	/	/	-0.7%	-1.8%	/
Nc1cc(C(=O)c2ccccc2)ccc1[N+](=O)[O-]	?	-0.9%	0.1%	-6.0%	5.3%
CCNC(=O)CC1C(=O)N(c2ccccc2)C(=O)N1CCOC (configuration not stated)	-10.4	-3.9%	5.0%	-6.2%	15.6%
Cc1cccc(NC(=S)NCCSc2ccc(Cl)cc2)c1	-105.2*	?	-27.2%	-2.7%	-22.4%
CCOC(=O)C1(Cc2cccc(Cl)c2)CCCN(C(=O)CCOC)C1 (configuration not stated)	74.0	2.1%	?	-8.6%	6.6%
COc1ccccc1OCC(=O)Nc1ccccc1C(=O)N1CCCCC1	0.9	-6.4%	-13.1%	-5.1%	-5.2%
CCN1CCN(C(=O)Cn2ncc3c4ccccc4n(Cc4ccccc4F)c3c2=O)CC1	/	/	18.4µM*	14.6µM*	/
CC1(c2ccccn2)Nc2ccccc2-c2nc3ccccc3n21 (configuration not stated)	-29.4	3.4%	16.4µM*	18.4µM*	0.6%
O=C(Nc1ccc(F)cc1Cl)c1ccc2c(=O)n3c(nc2c1)CCC3	-7.5	-3.7%	?	0.8%	-3.6%
CN(CCOc1ccccc1)CC(=O)Nc1cccc(C#N)c1	13.9	-11.4%	-9.8%	3.6%	-11.6%
Cc1ccc(-n2ncc3c(N4CCCC4)ncnc32)c(C)c1	0.0	-3.4%	-7.8%	-3.5%	-2.4%
OCCCNc1ncnc2c1cnn2-c1ccc(Cl)cc1	-23.5	2.5%	?	-23.1%	8.7%
Clc1ccc(C[n+]2csc3ccccc32)cc1	-110.1*	-9.4%	0.517µM*	0.411µM*	-3.9%
N#C/C(=C/c1ccc(N2CCCCC2)o1)c1cccc(F)c1	-27.7	3.98µM*	14.6µM*	10.3µM*	?
N=C(N)SCCN	21.3	-0.6%	14.6µM*	23.1µM*	11.7%
O=C(CCSc1nc2ccccc2s1)N/N=C/c1c(O)ccc2ccccc12	192.4	?	3.66µM*	6.51µM*	?
